For 38 molecules, outcome and AC50 results are on record in PubChem BioAssay (EPA / NIEHS).

Activity calls are given as the source filed them. The calls were made as follows: active = hit-call score of the fitted dose curve at least 0.9, where 1 is the maximum; inactive = score below 0.9.

Read-out in this assay: Secreted IgG (sIgG), gene 3500
Kind of assay: BSK_BT_sIgG: BioMAP Diversity Plus: BT Assay for Secreted IgG (sIgG) Biomarker Activity (AID 2284226). The conditions noted are these: primary human B cells with PBMC. As for the experimental part: BSK_BT is a cell-based, multiplexed-readout assay that uses B cell and peripheral blood mononuclear cells, a human vascular primary cell co-culture, with measurements taken at 24 hours after chemical dosing in a microplate: 96-well plate.BSK_BT_sIgG is an assay component measured in the BSK_BT assay. It measures secreted IgG related to regulation of gene expression using ELISA technology.Data from the assay component BSK_BT_sIgG was analyzed at the endpoint, BSK_BT_sIgG, in the positive analysis fitting direction relative to DMSO as the negative control and baseline of activity. Using a type of cytokine quantitation reporter, gain or loss-of-signal activity can be used to understand protein changes. To generalize the intended target to other relatable targets, this assay endpoint is annotated to the 'immunoglobulin' intended target family, where the subfamily is 'IgG'.
The levels of cell surface (or secreted, indicated by the prefix "s") biomarker endpoints were measured by ELISA. Overt cytotoxicity to cells in confluent adherent cultures (all systems other than the BT system) was assessed by measuring total protein levels using sulforhodamine B (SRB) staining in parallel cultures at the time of biomarker measurements, indicated as SRB endpoints. For proliferation assays for adherent cell types, individual cell types are cultured at sub-confluence and relative cell numbers quantified by SRB staining at time points optimized for each system (48 h: 3C and CASM3C systems; 72 h: BT and HDF3CGF systems; 96 h: SAg system). SRB was performed by staining cells with 0.1% SRB after fixation with 10% TCA and reading wells at 560 nm.Viability and proliferation of PBMC (T cells) was quantified by Alamar Blue reduction for the SAg and BT systems. For PBMC viability (referred to as PBMC Cytotoxicity within the assay endpoint names), cells were plated (75,000/well in a 96-well plate) and then chemical samples added for 1 h before addition of activators, SEB and TSST-1 (20 ng/mL final concentration each). Cells were incubated for 90 h. Then, Alamar Blue (20 uL/well) (Invitrogen, Cat DAL1100) was added for 6 h, and the plates were read with a fluorescence microplate reader at 546/580 nm (excitation/emission). For PBMC proliferation, cells were plated and activated as above but incubated for only 16 h prior to addition of Alamar Blue. Plates were read after 6 h.
`Cc1ccc2n[nH]nc2c1`: the outcome was inactive.
`N#Cc1ccc(CC(=NNC(=O)Nc2ccc(OC(F)(F)F)cc2)c2cccc(C(F)(F)F)c2)cc1`: the AC50 (as a rule, the midpoint of the concentration-response curve, whichever way the signal moves) is 9.95 µM (active).
The same measure, in the same setting: the value for `CCn1c2ccccc2c2cc(N)ccc21` was 15.4 µM (active); that for `O=C(O)C[C@H](O)C[C@H](O)/C=C/c1c(C2CC2)nc2ccccc2c1-c1ccc(F)cc1` was 0.122 µM (active).
Take `CCCCC(CC)COCCC#N` (stereo not drawn): the result was inactive.
The same measure, in the same setting: the value for `O=C(O)c1cn(C2CC2)c2cc(N3CCNCC3)c(F)cc2c1=O` was “inactive”; that for `CCc1c(C)cc(N)c(CC)c1N` was “inactive”.
On to `CCCCC(CC)COC(=O)/C=C\C(=O)OCC(CC)CCCC` (stereo not drawn), for which the AC50 is 7.47 µM (active).
In the case of `CC(C)c1ccc(C(C)C)cc1`, the result was inactive.
Same read-out and setting: the value for `CNC[C@H](O)c1cccc(O)c1` was “inactive”; that for `CC(=O)/C=C/C1=C(C)CCCC1(C)C` was “inactive”.
Regarding `BrC1CCC(Br)C(Br)CCC(Br)C(Br)CCC1Br` (stereo not drawn), the AC50 is 9.16 µM (active).
Still for that read-out and setting: the value for `O=C1CCCCCCCCCCCCCCO1` was 23.4 µM (active).
The same measure, in the same setting: the value for `CC1COc2ccccc2N1C(=O)C(Cl)Cl` (stereo not drawn) was 20 µM (active); that for `CCCCC/C=C/C=C/C=O` was 29 µM (active).
For `CCCCCCCCCCCCCCCCCC(=O)OCC(CC)CCCC` (stereo not drawn), the outcome was inactive.
For `O=C1OC2(c3cc(Br)c(O)c(Br)c3Oc3c2cc(Br)c(O)c3Br)c2c(Cl)c(Cl)c(Cl)c(Cl)c21`, the outcome was inactive.
Still for that read-out and setting: the value for `O=C(O)c1cn(-c2ccc(F)cc2)c2cc(N3CCNCC3)c(F)cc2c1=O` was “inactive”; that for `CC(C)Oc1ccccc1O` was “inactive”.
On to `CCCCCCCCCC=O`, for which the AC50 is 20 µM (active).
On the same count and under the same terms, the value for `CC(C)(COC(=O)c1ccccc1)COC(=O)c1ccccc1` was 29.9 µM (active); that for `CC(=O)O[C@]1(C(C)=O)CC[C@H]2[C@@H]3C[C@H](C)C4=CC(=O)CC[C@]4(C)[C@H]3CC[C@@]21C` was 14.4 µM (active).
As for `COC(=O)c1ccc(C)cc1`, the result was inactive.
Turning to `c1ccc2c(c1)c1cccc3ccc4cccc2c4c31`, the AC50 is 20 µM (active).
Turning to `Cc1ccc(Nc2ccc(O)c3c2C(=O)c2ccccc2C3=O)cc1`, the result was inactive.
As for `O=C=NC1CCC(CC2CCC(N=C=O)CC2)CC1` (stereo not drawn), the AC50 is 31 µM (active).
Take `CC(=O)Nc1ccccc1O`: the result was inactive.
On the same count and under the same terms, the value for `CC1CCC(C(C)CS)CC1S` (stereo not drawn) was “inactive”; that for `Cc1ccc(O)c(C(C)(C)C)c1` was “inactive”; that for `Nc1cc([N+](=O)[O-])ccc1Cl` was “inactive”.
Same read-out and setting: the value for `O=[N+]([O-])c1cc(C(F)(F)F)ccc1Cl` was “inactive”; that for `CCCCCCCCC=O` was “inactive”.
`O=P(c1ccccc1)(c1ccccc1)c1ccccc1`: the result was inactive.
For `C#C[C@]1(O)CC[C@H]2[C@@H]3CCC4=Cc5oncc5C[C@]4(C)[C@H]3CC[C@@]21C`, the AC50 is 14.3 µM (active).
Take `CN(CCOc1ccc(CC2SC(=O)NC2=O)cc1)c1ccccn1` (stereo not drawn): the outcome was inactive.
On the same count and under the same terms, the value for `C=C[Si](OCC)(OCC)OCC` was “inactive”.
Still for that read-out and setting: the value for `c1ccc2sc(SN(C3CCCCC3)C3CCCCC3)nc2c1` was “inactive”; that for `C=C(C)C(=O)O[C@H]1C[C@@H]2CC[C@@]1(C)C2(C)C` was “inactive”.
